The nature of test [1]: qHTS assay for small molecule agonists of the p53 signaling pathway (AID 651631; calls by dose curve; further: nearly all actives have a fitted effect of over 15% in size; further: potency means the concentration at half of the fitted maximal effect). To be noted: HCT-116 p53RE-bla reporter, beta-lactamase FRET ratio, 16 h; series mostly up to 73.3 µM. Put shortly:
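HCT-116 cells carrying a beta-lactamase reporter under p53 response elements were dosed with compound for 16 h at 37 °C. LiveBLAzer B/G FRET substrate was then added for 2 h at room temperature, and fluorescence intensity was read to detect pathway agonism.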

The nature of test [2]: qHTS assay for small molecules that induce genotoxicity in human embryonic kidney cells expressing luciferase-tagged ATAD5 (AID 651632). Further: nearly all actives have a fitted effect of over 15% in size. Further: potency means the concentration at half of the fitted maximal effect. To be noted: HEK293T ATAD5-luciferase induction, 16 h; series mostly up to 83.3 µM. Put shortly: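 Luminescent reporter readout, HEK293T ATAD5-luc line: 16 hr drug exposure (37C, 5% CO2) followed by Amplite, 30 min RT.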
Test [3] can be described thus: qHTS assay for small molecule agonists of the p53 signaling pathway - cell viability (AID 651633; calls by dose curve; further: nearly all actives have a fitted effect of over 30% in size). To be noted: p53RE-bla HCT-116 viability, ATP luminescence, 16 h; series mostly up to 83.3 µM. In a few lines: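 p53RE-bla cells were treated with compound for 16 hours at 37 C. Cytotoxicity was then measured as CellTiter-Glo luminescence after 30 min at room temperature.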

Test [4] is described as follows: qHTS assay for small molecules that induce genotoxicity in human embryonic kidney cells expressing luciferase-tagged ATAD5 - cell viability (AID 651634; calls by dose curve; further: nearly all actives have a fitted effect of over 25% in size; further: potency means the concentration at half of the fitted maximal effect). To be noted: HEK293T ATAD5-luc cells viability, CellTiter-Fluor, 15.5 h; series mostly up to 83.3 µM. In a few lines:
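Viability read: CellTiter-Fluor fluorescence, 30 min at 37C. Cells: HEK293T, luciferase-tagged ATAD5. Exposure: 15.5 hr, 37C, 5% CO2, compound or DMSO vehicle.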

Test [5] is described as follows: qHTS assay for small molecule disruptors of the mitochondrial membrane potential - cell viability (AID 720634; calls by dose curve;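 further: human HepG2 liver cancer cells; nearly all actives have a fitted effect of over 20% in size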). To be noted: HepG2 viability, ATP luminescence (CellTiter-Glo), 1 h; series mostly up to 83.2 µM. In a few lines: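 HepG2, 1 hr compound, 37 C. ATP luminescence via CellTiter-Glo, 30 min RT, same well as m-MPI.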
A short description of test [6]: qHTS assay for small molecule disruptors of the mitochondrial membrane potential (AID 720635). Further: potency means the concentration at half of the fitted maximal effect. Particulars: HepG2 mitochondrial membrane potential, Mito-MPS dye ratio; series mostly up to 83.2 µM. Put shortly: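 HepG2 cells exposed to compound 1 hr at 37C, then Mito-MPS dye 30 min. Ratio read of aggregate (540/590 nm) versus monomer (490/535 nm) fluorescence.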
Test [7] is described as follows: qHTS assay to test for compound auto fluorescence at 590 nm (red) in HepG2 cells (AID 720674). Particulars: HepG2 autofluorescence, red 540/590 nm, 1 h; series mostly up to 91.3 µM. In a few lines: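 Fluorescence at 590 nm emission following 540 nm excitation was recorded from HepG2 wells one hour after compound transfer, with DMSO-only wells as vehicle and Rose Bengal sodium equivalency as the scale.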

Test [8] in a line: qHTS assay to test for compound auto fluorescence at 535 nm (green) in HepG2 cells (AID 720675). Particulars: green autofluorescence 485/535 nm, 1 h; series mostly up to 91.3 µM.
Test [9] in a line: qHTS assay to test for compound auto fluorescence at 460 nm (blue) in HEK293 cells (AID 720678). To be noted: blue autofluorescence 405/460 nm; series mostly up to 91.3 µM. Put shortly:
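Blue-channel (Ex/Em 405/460 nm) intensity measured in HEK293 cultures after overnight compound exposure at 37C; signal expressed relative to triamterene. Cells plated 2,000 per well in 10% dialyzed FBS medium and allowed 4-5 hr to attach.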

Test [10] is described as follows: qHTS assay to test for compound auto fluorescence at 590 nm (red) in HEK293 cells (AID 720679). To be noted: red autofluorescence 540/590 nm; series mostly up to 91.3 µM. Put shortly: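 Red-channel autofluorescence (Ex/Em 540/590 nm; Rose Bengal sodium reference) was measured after overnight 37C, 5% CO2 exposure of attached HEK293 cells, 2,000 per well in medium with 10% dialyzed FBS.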

A short description of test [11]: qHTS assay to test for compound auto fluorescence at 535 nm (green) in HEK293 cells (AID 720680). Particulars: green autofluorescence 485/535 nm; series mostly up to 91.3 µM.
Test [12] can be described thus: qHTS assay to test for compound auto fluorescence at 460 nm (blue) in HEK293 cell free culture (AID 720681). Particulars: cell-free medium, autofluorescence 405/460 nm (blue); series mostly up to 91.3 µM. In a few lines: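 Compounds were added to cell-free DMEM with 10% FBS and fluorescence read directly. The blue channel used 405 nm excitation and 460 nm emission, with triamterene as the reference fluorophore.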

The nature of test [13]: qHTS assay to test for compound auto fluorescence at 535 nm (green) in HEK293 cell free culture (AID 720682). Particulars: cell-free medium, green autofluorescence 485/535 nm, active compounds read high; series mostly up to 91.3 µM. In a few lines:
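Green-label autofluorescence (485 nm excitation, 535 nm emission) measured on compound added to cell-free culture medium (DMEM, 10% FBS). Output is expressed relative to fluorescein.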

Test [14] can be described thus: qHTS assay to test for compound auto fluorescence at 590 nm (red) in HEK293 cell free culture (AID 720683). Particulars: cell-free medium autofluorescence, Ex540/Em590 red; series mostly up to 91.3 µM. In a few lines: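 Cell-free wells of DMEM with 10% FBS received compound, and intrinsic fluorescence was read at excitation/emission 540/590 nm. Values expressed as equivalence to Rose Bengal sodium.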

A short description of test [15]: qHTS assay to test for compound auto fluorescence at 590 nm (red) in HepG2 cell free culture (AID 720684). Particulars: cell-free medium autofluorescence, red 540/590 nm; series mostly up to 91.3 µM. Put shortly: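 Compounds are added to culture medium (MEM, 10% FBS) lacking cells, then fluorescence is read at excitation 540 nm, emission 590 nm, with Rose Bengal sodium as the equivalency standard.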

Test [16] in a line: qHTS assay to test for compound auto fluorescence at 460 nm (blue) in HepG2 cell free culture (AID 720685). Particulars: Cell-free culture medium, blue autofluorescence 405/460 nm; series mostly up to 91.3 µM. Put shortly:
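Compound (23 nL) or DMSO pinned into cell-free MEM with 10% FBS; blue fluorescence read at 405/460 nm excitation/emission, expressed as auto-fluorescence equivalency to triamterene.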

A short description of test [17]: qHTS assay to test for compound auto fluorescence at 535 nm (green) in HepG2 cell free culture (AID 720686). Particulars: Cell-free medium, green autofluorescence 485/535 nm; series mostly up to 91.3 µM.
Test [18] in a line: qHTS assay to test for compound auto fluorescence at 460 nm (blue) in HepG2 cells (AID 720687). To be noted: autofluorescence 405/460 nm, 1 h; series mostly up to 91.3 µM. In a few lines: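 HepG2 cells in MEM with 10% FBS, attached overnight at 37 C, were exposed to compound or DMSO for 1 hr at 37 C, 5% CO2. Blue fluorescence was read at 405/460 nm, with triamterene as reference fluorophore.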

In test [19] the target is Glucocorticoid receptor (Homo sapiens) (UniProt P04150). Nature of the test: qHTS assay to identify small molecule agonists of the glucocorticoid receptor (GR) signaling pathway (AID 720691; active means well fitted activation curve with a large enough effect in the signal ratio in the repeat runs, not every such curve was filed as active; the % refers to the signal ratio). To be noted: GR-bla HeLa, beta-lactamase reporter ratio, 18 h; series mostly up to 62.4 µM. In a few lines: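 qHTS in GR-bla HeLa cells: 4 h settling at 37 C/5% CO2, 18 h compound incubation at 37 C, 2 h LiveBLAzer B/G FRET substrate at room temperature, fluorescence intensity measured.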
Chain of Glucocorticoid receptor (Homo sapiens) (P04150 whole entry, looked up): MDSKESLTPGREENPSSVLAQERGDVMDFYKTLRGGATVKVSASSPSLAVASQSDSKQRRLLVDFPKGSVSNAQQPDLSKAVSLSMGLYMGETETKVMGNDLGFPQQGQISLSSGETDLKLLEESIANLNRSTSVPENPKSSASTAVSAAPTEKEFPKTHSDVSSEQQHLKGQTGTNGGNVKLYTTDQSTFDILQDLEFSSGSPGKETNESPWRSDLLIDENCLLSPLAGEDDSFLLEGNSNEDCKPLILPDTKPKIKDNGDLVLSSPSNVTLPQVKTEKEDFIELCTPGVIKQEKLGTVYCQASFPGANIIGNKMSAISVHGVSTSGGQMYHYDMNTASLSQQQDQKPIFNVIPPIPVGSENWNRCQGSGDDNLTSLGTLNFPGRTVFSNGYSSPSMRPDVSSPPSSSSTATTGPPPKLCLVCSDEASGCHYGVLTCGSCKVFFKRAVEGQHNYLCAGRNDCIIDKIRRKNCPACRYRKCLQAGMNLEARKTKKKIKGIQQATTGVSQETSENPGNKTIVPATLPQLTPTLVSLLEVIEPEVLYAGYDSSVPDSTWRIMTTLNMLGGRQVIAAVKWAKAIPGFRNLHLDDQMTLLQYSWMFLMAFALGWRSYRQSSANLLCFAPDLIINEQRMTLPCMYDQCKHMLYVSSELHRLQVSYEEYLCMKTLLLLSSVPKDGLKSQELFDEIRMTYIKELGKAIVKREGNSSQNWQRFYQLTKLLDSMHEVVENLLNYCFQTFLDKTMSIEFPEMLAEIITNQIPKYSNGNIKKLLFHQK

For test [20] the target is unchanged. Nature of the test: qHTS assay to identify small molecule antagonists of the glucocorticoid receptor (GR) signaling pathway (AID 720692; active means well fitted inhibition curve with a large enough effect in the signal ratio in the repeat runs, not every such curve was filed as active; the % refers to the signal ratio). Particulars: GR-bla HeLa, beta-lactamase FRET ratio, dexamethasone-stimulated, 18 h; series mostly up to 58.5 µM. Put shortly: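 Inhibition of glucocorticoid signalling is measured in HeLa cells with a GRE-controlled beta-lactamase reporter; cells are co-treated with compound and 5 nM dexamethasone (final) for 18 h before FRET substrate readout.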

A number with no mark means an inactive call. Records with an inconclusive call do not appear. Activity calls are given as the source filed them. Unless noted, the call rests on the fitted dose curve; in most records, active means well fitted curve in the direction sought with a large enough effect in the repeat runs; inconclusive means weak or mixed curves; inactive means no such curve, though single readings can be large; an effect the other way counts as inactive or inconclusive.
On the % scale 0 is the no-effect control and ±100 the full control effect.

Take `N#C/C(=C1\SCC(c2ccccc2Cl)S1)n1ccnc1` (stereo not drawn): the Potency result in [1], in [2], in test [3], in test [4], in test [5] and in [6] was “inactive” in each case. Also, the Potency entry in [9], in [12], in test [16], in test [18] and in [19] was “inactive” each time. For the same compound, the compound was classed as inactive in test [7], in [8], in [10], in test [11], in test [13] and in test [14]. For the same compound, the compound was called inactive in test [15] and in [17].
Consider `COC(=O)Nc1nc2ccc(C(=O)c3cccs3)cc2[nH]1`, for which the Potency is 133 nM (active) in test [1], 2370 nM (active) in [2], 133 nM (active) in [4] and 2370 nM (active) in test [6]. For the same compound, the Potency result in [3], in test [5], in test [9], in [16] and in test [18] was “inactive” each time. In addition, the outcome in test [7], in test [8], in test [10], in [11], in test [13] and in [14] was inactive. In [17], the compound was called inactive.
For the compound `CCC(C(=O)OCCOCCN(CC)CC)c1ccccc1` (stereo not drawn), the Potency result in test [1], in [2], in test [3], in test [4], in [5] and in test [6] was “inactive” in each case. Also, the Potency result in test [9], in test [12], in test [16], in test [18] and in [20] was “inactive” in each case. The compound was called inactive in test [7], in test [8], in test [10], in test [11], in test [13] and in [14]. Besides, the call in test [17] was inactive.
With `CC(=O)CC(c1ccc([N+](=O)[O-])cc1)c1c(O)c2ccccc2oc1=O` (stereo not drawn), the Potency entry in test [1], in [2], in test [3], in [4] and in test [5] was “inactive” each time. For the same compound, in test [6], the Potency is 7170 nM (active). The fluorescence, relative to Rose Bengal in test [7] is -0.182% [at 18.6 µM]. Further, the fluorescence, % of fluorescein control in test [8] was 0.0036% [at 18.6 µM]; in test [17], 0.0092% [at 18.6 µM]. In test [9], the fluorescence, % of triamterene is -0.0105% [at 18.6 µM]. Moreover, the fluorescence, % of fluorescent control in [10] is 0.088% [at 18.6 µM]; in test [14], -0.0043% [at 18.6 µM]; in [16], -0.0473% [at 18.6 µM]; in test [18], -0.107% [at 18.6 µM]. For the same compound, in test [11], the fluorescence, % of fluorescein is 0.0049% [at 18.6 µM]. Besides, in test [13], the activity change is 0.0438% [at 18.6 µM]. Also, the fluorescence, % of Rose Bengal in test [15] is 0.571% [at 18.6 µM].
Turning to `CC1=CC(=O)CC(C)(C)C1(O)/C=C/C(C)=C\C(=O)O` (stereo not drawn), the Potency entry in [1], in test [2], in test [3], in [4], in [5] and in test [6] was “inactive” each time. Further, the Potency result in test [9], in test [12], in test [16], in test [18], in test [19] and in [20] was “inactive” each time. Besides, the compound was classed as inactive in test [7], in test [8], in test [10], in test [11], in test [13] and in test [14]. Besides, the outcome in test [15] and in test [17] was inactive.
On to `Fc1c(F)c(F)c(Br)c(F)c1F`, for which the Potency result in test [1], in test [2], in test [3], in test [4], in [5] and in test [6] was “inactive” throughout. For the same compound, the Potency result in test [9], in test [12], in test [16] and in [18] was “inactive” throughout. Besides, the call in test [7], in test [8], in [10], in test [11], in test [13] and in test [14] was inactive. The call in [15] and in test [17] was inactive.

The values are drawn from PubChem BioAssay (Tox21).
